Assay results taken from ChEMBL document CHEMBL1961873, “Compounds: GSK PKIS; Assays: Nanosyn kinase panel” (2012).

Key:
[1] = molecular target: Platelet-derived growth factor receptor beta (Homo sapiens) (UniProt P09619); details: at 1 µM;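 note: each value is a mean percent inhibition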
[2] = molecular target: Tyrosine-protein kinase FRK (Homo sapiens) (UniProt P42685); details: at 0.1 µM
[3] = molecular target: Tyrosine-protein kinase FRK (Homo sapiens) (UniProt P42685); details: at 1 µM
[4] = molecular target: Protein-tyrosine kinase 2-beta (Homo sapiens) (UniProt Q14289); details: at 0.1 µM
[5] = molecular target: Protein-tyrosine kinase 2-beta (Homo sapiens) (UniProt Q14289); details: at 1 µM
[6] = molecular target: Proto-oncogene tyrosine-protein kinase receptor Ret (Homo sapiens) (UniProt P07949); details: at 0.1 µM
[7] = molecular target: Proto-oncogene tyrosine-protein kinase receptor Ret (Homo sapiens) (UniProt P07949); details: at 1 µM
[8] = system: Proto-oncogene tyrosine-protein kinase receptor Ret (Homo sapiens), P07949 [V804L]; details: at 0.1 µM
[9] = system: Proto-oncogene tyrosine-protein kinase receptor Ret (Homo sapiens), P07949 [V804L]; details: at 1 µM
[10] = system: Proto-oncogene tyrosine-protein kinase receptor Ret (Homo sapiens), P07949 [Y791F]; details: at 0.1 µM
[11] = system: Proto-oncogene tyrosine-protein kinase receptor Ret (Homo sapiens), P07949 [Y791F]; details: at 1 µM
[12] = molecular target: Macrophage-stimulating protein receptor (Homo sapiens) (UniProt Q04912); details: at 0.1 µM
[13] = molecular target: Macrophage-stimulating protein receptor (Homo sapiens) (UniProt Q04912); details: at 1 µM
[14] = molecular target: Proto-oncogene tyrosine-protein kinase ROS (Homo sapiens) (UniProt P08922); details: at 0.1 µM
[15] = molecular target: Proto-oncogene tyrosine-protein kinase ROS (Homo sapiens) (UniProt P08922); details: at 1 µM
[16] = molecular target: Proto-oncogene tyrosine-protein kinase Src (Homo sapiens) (UniProt P12931); details: at 0.1 µM
[17] = molecular target: Proto-oncogene tyrosine-protein kinase Src (Homo sapiens) (UniProt P12931); details: at 1 µM
[18] = molecular target: Tyrosine-protein kinase Srms (Homo sapiens) (UniProt Q9H3Y6); details: at 0.1 µM
[19] = molecular target: Tyrosine-protein kinase Srms (Homo sapiens) (UniProt Q9H3Y6); details: at 1 µM
[20] = molecular target: Tyrosine-protein kinase SYK (Homo sapiens) (UniProt P43405); details: at 0.1 µM;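 note: reported percentages are mean inhibition values for SYK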

Sequence of Tyrosine-protein kinase FRK (Homo sapiens) (P42685 whole entry): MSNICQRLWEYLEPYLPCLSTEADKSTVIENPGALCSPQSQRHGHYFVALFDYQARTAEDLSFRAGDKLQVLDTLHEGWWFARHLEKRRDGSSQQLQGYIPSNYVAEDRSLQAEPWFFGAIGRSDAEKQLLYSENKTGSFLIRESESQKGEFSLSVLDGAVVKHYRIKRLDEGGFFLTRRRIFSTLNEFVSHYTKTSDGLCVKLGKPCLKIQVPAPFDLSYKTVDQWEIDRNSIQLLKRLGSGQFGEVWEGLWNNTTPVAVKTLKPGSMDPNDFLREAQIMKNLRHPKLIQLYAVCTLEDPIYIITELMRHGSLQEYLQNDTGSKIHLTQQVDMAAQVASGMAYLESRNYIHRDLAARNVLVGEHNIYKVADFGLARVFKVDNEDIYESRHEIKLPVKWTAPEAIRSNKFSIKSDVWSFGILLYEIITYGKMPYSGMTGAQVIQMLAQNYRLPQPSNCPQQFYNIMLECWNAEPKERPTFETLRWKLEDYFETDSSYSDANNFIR
Sequence of Proto-oncogene tyrosine-protein kinase receptor Ret (Homo sapiens) (P07949 whole entry): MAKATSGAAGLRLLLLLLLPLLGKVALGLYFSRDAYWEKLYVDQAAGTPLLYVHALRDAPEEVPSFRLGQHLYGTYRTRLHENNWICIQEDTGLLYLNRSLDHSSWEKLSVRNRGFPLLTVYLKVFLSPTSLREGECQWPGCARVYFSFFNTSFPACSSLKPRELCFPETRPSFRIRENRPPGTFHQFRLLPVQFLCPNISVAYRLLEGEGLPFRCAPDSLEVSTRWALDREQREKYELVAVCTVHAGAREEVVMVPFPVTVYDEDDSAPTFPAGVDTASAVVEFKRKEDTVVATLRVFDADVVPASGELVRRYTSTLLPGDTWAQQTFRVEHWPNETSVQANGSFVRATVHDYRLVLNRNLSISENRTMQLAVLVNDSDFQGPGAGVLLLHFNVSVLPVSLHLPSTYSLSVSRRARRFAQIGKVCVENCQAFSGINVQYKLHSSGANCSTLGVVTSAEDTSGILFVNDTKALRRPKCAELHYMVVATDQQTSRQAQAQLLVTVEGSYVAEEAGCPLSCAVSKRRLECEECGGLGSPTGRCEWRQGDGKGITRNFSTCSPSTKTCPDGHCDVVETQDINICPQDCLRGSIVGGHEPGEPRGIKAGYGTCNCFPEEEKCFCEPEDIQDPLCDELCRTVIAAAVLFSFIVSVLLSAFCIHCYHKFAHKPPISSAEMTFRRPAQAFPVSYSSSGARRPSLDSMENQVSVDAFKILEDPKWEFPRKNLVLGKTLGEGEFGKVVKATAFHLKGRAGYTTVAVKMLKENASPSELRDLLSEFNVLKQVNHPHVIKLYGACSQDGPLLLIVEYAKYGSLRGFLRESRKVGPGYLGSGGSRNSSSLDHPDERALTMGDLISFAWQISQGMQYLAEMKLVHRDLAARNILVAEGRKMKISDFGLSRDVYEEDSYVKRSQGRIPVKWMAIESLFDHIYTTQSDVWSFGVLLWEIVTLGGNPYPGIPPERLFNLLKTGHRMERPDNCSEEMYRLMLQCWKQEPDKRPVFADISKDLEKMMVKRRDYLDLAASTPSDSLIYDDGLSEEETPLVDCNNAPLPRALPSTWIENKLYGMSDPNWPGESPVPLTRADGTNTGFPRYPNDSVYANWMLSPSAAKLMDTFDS
Sequence of Protein-tyrosine kinase 2-beta (Homo sapiens) (Q14289 whole entry, looked up): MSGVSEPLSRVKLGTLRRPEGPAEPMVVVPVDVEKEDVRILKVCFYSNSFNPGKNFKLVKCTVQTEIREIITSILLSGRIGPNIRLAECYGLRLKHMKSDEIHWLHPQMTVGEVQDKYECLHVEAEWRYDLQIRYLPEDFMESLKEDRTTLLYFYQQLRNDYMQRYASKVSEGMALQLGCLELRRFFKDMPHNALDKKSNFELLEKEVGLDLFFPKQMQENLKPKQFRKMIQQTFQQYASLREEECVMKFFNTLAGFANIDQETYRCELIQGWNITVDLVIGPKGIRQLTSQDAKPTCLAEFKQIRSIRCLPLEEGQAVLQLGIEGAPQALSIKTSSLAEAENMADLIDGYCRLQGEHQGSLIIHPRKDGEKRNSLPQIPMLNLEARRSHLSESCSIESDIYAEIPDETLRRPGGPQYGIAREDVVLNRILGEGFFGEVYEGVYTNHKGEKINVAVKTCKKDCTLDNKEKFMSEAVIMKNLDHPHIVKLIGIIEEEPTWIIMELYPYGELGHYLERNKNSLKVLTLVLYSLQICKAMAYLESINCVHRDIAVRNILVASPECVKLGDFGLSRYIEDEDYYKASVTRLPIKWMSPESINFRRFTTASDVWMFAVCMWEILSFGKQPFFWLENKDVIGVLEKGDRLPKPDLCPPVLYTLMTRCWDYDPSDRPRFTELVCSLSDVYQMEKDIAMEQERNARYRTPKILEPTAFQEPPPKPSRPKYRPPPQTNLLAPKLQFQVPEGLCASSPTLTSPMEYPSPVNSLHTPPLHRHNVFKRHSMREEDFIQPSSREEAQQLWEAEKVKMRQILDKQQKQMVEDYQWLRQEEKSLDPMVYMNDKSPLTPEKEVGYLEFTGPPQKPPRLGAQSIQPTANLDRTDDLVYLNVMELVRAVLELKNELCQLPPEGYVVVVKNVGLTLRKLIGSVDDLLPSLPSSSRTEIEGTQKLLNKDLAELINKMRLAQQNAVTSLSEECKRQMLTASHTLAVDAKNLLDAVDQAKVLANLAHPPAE
Sequence of Platelet-derived growth factor receptor beta (Homo sapiens) (P09619 whole entry): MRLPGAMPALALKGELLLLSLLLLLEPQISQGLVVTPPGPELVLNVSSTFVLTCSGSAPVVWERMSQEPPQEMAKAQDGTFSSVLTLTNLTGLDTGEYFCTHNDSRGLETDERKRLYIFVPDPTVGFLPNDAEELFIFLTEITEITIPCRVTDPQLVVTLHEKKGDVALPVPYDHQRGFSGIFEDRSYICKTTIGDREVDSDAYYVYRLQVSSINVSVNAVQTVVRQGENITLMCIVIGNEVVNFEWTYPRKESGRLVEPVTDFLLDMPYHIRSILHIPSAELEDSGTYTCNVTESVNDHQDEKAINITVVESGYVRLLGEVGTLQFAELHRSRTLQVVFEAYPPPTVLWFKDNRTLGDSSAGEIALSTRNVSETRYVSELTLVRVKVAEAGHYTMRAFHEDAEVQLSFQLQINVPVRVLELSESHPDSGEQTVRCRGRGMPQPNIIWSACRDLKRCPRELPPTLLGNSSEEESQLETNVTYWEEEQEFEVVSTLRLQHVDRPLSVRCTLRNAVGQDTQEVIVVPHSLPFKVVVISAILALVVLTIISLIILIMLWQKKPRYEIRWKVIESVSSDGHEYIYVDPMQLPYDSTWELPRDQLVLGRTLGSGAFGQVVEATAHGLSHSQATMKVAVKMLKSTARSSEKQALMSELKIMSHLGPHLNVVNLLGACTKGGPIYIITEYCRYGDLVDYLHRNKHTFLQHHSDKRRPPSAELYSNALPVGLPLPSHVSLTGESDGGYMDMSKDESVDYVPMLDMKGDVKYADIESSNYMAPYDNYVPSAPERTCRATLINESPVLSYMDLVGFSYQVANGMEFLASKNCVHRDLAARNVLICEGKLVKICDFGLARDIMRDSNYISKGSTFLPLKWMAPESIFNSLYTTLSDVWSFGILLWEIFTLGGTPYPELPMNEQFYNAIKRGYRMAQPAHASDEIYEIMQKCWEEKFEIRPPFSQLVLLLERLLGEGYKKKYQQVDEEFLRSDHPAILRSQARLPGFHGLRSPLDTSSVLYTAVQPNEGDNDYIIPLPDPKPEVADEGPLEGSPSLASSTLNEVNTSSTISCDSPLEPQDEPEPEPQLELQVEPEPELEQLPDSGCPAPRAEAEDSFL
Sequence of Macrophage-stimulating protein receptor (Homo sapiens) (Q04912 25-304 limits assumed): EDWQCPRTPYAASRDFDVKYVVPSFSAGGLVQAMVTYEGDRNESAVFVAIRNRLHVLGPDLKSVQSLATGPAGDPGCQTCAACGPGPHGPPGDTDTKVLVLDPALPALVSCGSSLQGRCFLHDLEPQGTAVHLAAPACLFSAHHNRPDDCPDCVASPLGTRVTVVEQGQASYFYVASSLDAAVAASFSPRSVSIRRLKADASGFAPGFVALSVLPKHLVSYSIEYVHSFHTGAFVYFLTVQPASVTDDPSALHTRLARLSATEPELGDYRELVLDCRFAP
Sequence of Macrophage-stimulating protein receptor (Homo sapiens) (Q04912 310-1400 limits assumed): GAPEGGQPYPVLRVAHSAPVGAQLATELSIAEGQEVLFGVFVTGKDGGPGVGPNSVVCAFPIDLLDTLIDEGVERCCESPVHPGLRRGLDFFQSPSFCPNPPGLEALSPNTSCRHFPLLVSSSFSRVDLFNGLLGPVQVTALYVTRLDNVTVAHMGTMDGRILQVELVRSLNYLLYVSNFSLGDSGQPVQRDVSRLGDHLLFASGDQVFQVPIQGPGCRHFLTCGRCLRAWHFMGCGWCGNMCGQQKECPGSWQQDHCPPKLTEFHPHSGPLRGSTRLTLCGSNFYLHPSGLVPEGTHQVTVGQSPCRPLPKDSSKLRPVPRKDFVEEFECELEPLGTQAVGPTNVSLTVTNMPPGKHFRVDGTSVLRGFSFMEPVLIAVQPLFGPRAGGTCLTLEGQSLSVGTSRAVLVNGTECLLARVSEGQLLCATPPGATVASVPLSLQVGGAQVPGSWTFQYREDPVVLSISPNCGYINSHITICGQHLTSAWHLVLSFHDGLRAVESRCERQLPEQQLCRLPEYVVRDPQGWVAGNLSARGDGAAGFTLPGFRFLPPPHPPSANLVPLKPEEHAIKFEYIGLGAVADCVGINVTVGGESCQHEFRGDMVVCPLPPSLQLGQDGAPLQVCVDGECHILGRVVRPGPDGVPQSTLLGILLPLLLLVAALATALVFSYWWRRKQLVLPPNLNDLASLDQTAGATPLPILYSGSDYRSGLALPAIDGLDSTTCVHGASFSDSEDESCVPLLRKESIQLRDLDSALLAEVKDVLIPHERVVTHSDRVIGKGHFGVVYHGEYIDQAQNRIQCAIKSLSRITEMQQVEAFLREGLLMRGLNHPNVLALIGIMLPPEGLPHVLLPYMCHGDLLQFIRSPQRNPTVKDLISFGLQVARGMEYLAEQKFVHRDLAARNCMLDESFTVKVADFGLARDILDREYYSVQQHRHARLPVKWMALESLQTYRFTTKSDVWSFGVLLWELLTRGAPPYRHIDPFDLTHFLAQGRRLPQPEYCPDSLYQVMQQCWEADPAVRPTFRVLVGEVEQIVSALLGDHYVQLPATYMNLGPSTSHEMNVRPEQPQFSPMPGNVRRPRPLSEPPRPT

Structure (SMILES)	inhibition [1] [%]	inhibition [2] [%]	inhibition [3] [%]	inhibition [4] [%]	inhibition [5] [%]	inhibition [6] [%]	inhibition [7] [%]	inhibition [8] [%]	inhibition [9] [%]	inhibition [10] [%]	inhibition [11] [%]	inhibition [12] [%]	inhibition [13] [%]	inhibition [14] [%]	inhibition [15] [%]	inhibition [16] [%]	inhibition [17] [%]	inhibition [18] [%]	inhibition [19] [%]	inhibition [20] [%]
COc1cc(Nc2ncc3c(C)nc(-c4cccc(C(F)(F)F)c4)n3n2)cc(OC)c1OC	38	1.36	0.31	11.8	39.6	7.14	39.1	16.7	57.4	8.01	31.8	-0.28	6.04	6.64	10.5	22.6	74.4	1.58	0.29	-1.19
O=C(Nc1n[nH]c2cc(-c3cc(F)ccc3F)ccc12)C1CC1	14.1	2.44	0.71	9.57	10.3	6.14	10.3	3.33	2.9	7.68	11.5	4.71	1.65	5.51	5.37	-1.08	8.62	-0.64	-2.57	-7.24
COc1ccc2cc(-c3c(-c4ccncc4)nc(-c4ccc([S+](C)[O-])cc4C)n3C)ccc2c1 (stereo not drawn)	5.35	-0.28	-0.05	-4.54	-2.74	2.66	22.2	1.07	2.78	2	28.3	3.56	4.22	2.09	6.31	2.64	3.54	1.97	6.78	-0.12
Fc1ccc(-c2ncn(C3CCNCC3)c2-c2ccnc(Oc3ccc(Oc4ccccc4)cc3)n2)cc1	3.75	2.37	2.86	3.19	6.71	2.36	5.4	3.16	7.16	15.6	4.3	0.16	0.94	12.1	11	10.9	15.3	-1.67	-1.36	0.87
CCS(=O)(=O)c1ccc(OC)c(Nc2ncc(-c3cccc(-c4ccccc4F)c3)o2)c1	63.6	0.61	11.7	7.79	0.8	15.4	54.4	3.52	9.78	10.1	51.1	2.4	5.56	14.2	54.9	12.6	74.5	8.12	30.3	-3.99
CN1CCN(CCCNc2nc3ccc(Oc4ccc(NC(=O)Nc5cc(C(F)(F)F)ccc5F)cc4)cc3[nH]2)CC1	25.8	-0.13	5.78	6.22	7.87	76.2	86.2	38.8	74.9	65.8	83.9	-2.7	5.53	5.6	9.76	4.89	3.58	2.32	0.43	0.25
COc1cc2ncn(-c3cc(OCCc4ccccc4)c(C(N)=O)s3)c2cc1OC	49.9	0.72	1.86	3.82	4.2	3.22	23.2	0.58	9.89	6.66	21.3	-1.46	6.81	3.89	6.98	1.6	12.9	-2.94	-2.68	-2.02
NS(=O)(=O)c1ccc(N/N=C2\C(=O)Nc3ccc(C(=O)NCCCn4ccnc4)cc32)cc1	68.9	2.01	2.76	14.3	20.9	12.5	51.9	38.7	76.2	14.2	59.8	-0.93	7.24	9.73	13.2	9.31	27.1	-1.71	1.02	-1.95
COc1ccc(-c2ccc3c(NC(=O)C4CC4)n[nH]c3n2)cc1	5.91	0.53	-0.31	0.18	6.52	0.65	1.93	6.95	9.13	0.39	9.16	6.88	2.2	2.06	3.33	7.63	4.36	-2.79	2.08	0.08
Fc1ccc(-c2ncn(C3CCNCC3)c2-c2ccnc(Oc3ccc(F)c(F)c3)n2)cc1	10.6	2.06	2.77	4.15	11.9	3.19	7.38	4.74	11.2	7.7	9.54	4.15	2.54	5.19	4.41	5.82	7.25	-3.17	-3.06	-1.2
NC(=O)c1ccc(Oc2nccc(-c3c(-c4ccc(F)cc4)ncn3C3CCNCC3)n2)cc1	6.41	2.8	4.67	-0.03	10.9	1.55	2.99	2.2	5.79	3.11	3.63	4.31	6.11	9.43	7.5	13	13.6	-3.65	-3.42	-0.16
C[C@@H](Oc1cc(-n2cnc3ccc(OCC4CCN(C)CC4)cc32)sc1C(N)=O)c1ccccc1Cl	84.7	3.53	3.93	5.71	13.7	6.25	18.2	5.76	16.7	8.22	20.1	0.85	13.1	10.2	21.6	11.9	33.2	-3.18	-0.97	-0.18
COc1ccc2cc(-c3c(-c4ccncc4)nc(-c4ccc(S(C)(=O)=O)cc4C)n3C)ccc2c1	13.2	3.55	2.3	12.8	12.4	4.93	22.2	2.68	4.41	3.67	26.6	0.23	-0.19	6.07	8.9	3.38	11.2	1.11	5.61	0.01
O=C(Nc1ccc(Oc2ccc3[nH]c(NC(=O)c4ccccc4)nc3c2)cc1)Nc1cc(C(F)(F)F)ccc1F	31.1	1.86	2.1	5.27	14.2	62.6	90.2	25.4	78.7	38.6	87	0.56	5.31	4.24	11.4	4.33	11.2	1.78	4.56	-1
NC(=O)c1cc(-c2ccc(F)cc2)cc(-c2ccncc2)c1N	5.05	1.66	1.82			6.04	1.69	2.31	2.03	4.64	8.5	3.91	2.73	3.93	6.41	-1.61	10.9	-0.29	-1.13	-2.32
Fc1ccc(-c2ncn(CCCN3CCOCC3)c2-c2ccncc2)cc1	6.02	0.05	-1.57	0.29	-0.89	0.8	2.72	-0.64	0.11	2.85	7.08	-2.7	0.97	2.12	4.63	3.31	1.01	-3.46	-3.16	2.97
Nc1nccc(-c2c(-c3ccc(F)cc3)ncn2C2CCC(O)CC2)n1 (stereo not drawn)	30.3	-0.89	5.08	-2.8	2.44	3.09	19.3	0.11	5.11	3.7	25.2	3.96	13.3	28.6	76.4	0.34	18.3	-0.15	2.5	-1.99
COc1cccc(-n2cnc3c(N/N=C/c4ccncc4)ncnc32)c1	49.9	-0.1	0.9	-4.12	10.5	3.89	13.9	-0.06	12.5	2.51	32.8	0.89	0.14	-1.03	4.38	12.5	50.4	2.47	6.19	1.9
COc1cc(N2CCN(C(C)C)CC2)ccc1Nc1nc(Nc2ccc(F)cc2C(=O)NC[C@@H](O)CO)c2cc[nH]c2n1	5.07	2.85	4.03	87.3	96.5	5.61	8.19	5.31	18.4	6.02	13.9	7.42	2.76	17.8	60	3.75	9.14	-2.12	-0.49	-1.02
Cc1nnc(-c2ccc(C)c(-c3ccc(C(=O)NCc4ccc(Cl)cc4)cc3)c2)o1	3.27	1.52	2.43	6.59	10.6	8.83	2.3	2.03	2.91	1.1	7.75	1.1	2.52	4.75	7.75	-1.25	7.15	-2.08	-0.92	-5.79
O=C(Nc1n[nH]c2nc(-c3ccco3)ccc12)C1CC1	5.96	0.93	1.05	1.43	0.04	8.2	9.6	4.51	8.22	4.94	8.66	-0.93	4.1	3	3.03	-4.02	4.81	1.77	1.57	-0.47
CCc1ccc(Oc2nccc(-c3c(-c4ccc(F)cc4)ncn3C3CCNCC3)n2)cc1	13.8	0.83	-0.45	-1.83	2.07	3.04	7.38	3.58	4.57	4	8.79	3.67	2.97	6.34	6.93	10.2	10	-0.71	-0.39	0.89
